# In all, about 300,000 compounds went through this assay and about 37,000 (12%) were called active. This is one part of a sample in which actives are shown more often than they occur. Values without a mark were called inactive. Rule as the data show it: active = max response mostly above about 13% (no sharp cut-off); inactive = mostly below about 14%.
# Assay: Cycloheximide Counterscreen for Small Molecule Inhibitors of Shiga Toxin; also: read at 38.3 µM for the half of the compounds with a filed dose; 0% is about no effect
# Settings: cell reporter, cycloheximide protein synthesis inhibition counterscreen; active compounds read high
row,SMILES,max response
1,CCOc1ccc(NC(=O)CCS(=O)(=O)c2ccc3c(c2)CCCN3C(=O)CC)cc1,-2.69%
2,CC(C)C(=O)N1CC(=O)Nc2ccc(F)cc2C1c1ccc(F)cc1 (stereo unspecified),0.988%
3,O=C(O)CCCCCCCCc1cn(CN2C(=O)c3ccccc3C2=O)nn1,1.15%
4,Cc1ccc(NC(=O)C(=O)NCC2CCN(C(=O)c3cccc([N+](=O)[O-])c3)CC2)cc1,3.94%
5,CCn1c(CSCc2c(Cl)cccc2Cl)n[nH]c1=S,7.21%
6,Nc1c(C(=O)c2cccs2)sc2nsc(SCCN3CCCCC3)c12,24.4% (active)
7,CCOC(=O)N1CCN(c2cc(C)c([N+](=O)[O-])cc2F)CC1,16.3%
8,CC(C)=CCCC(C)CN1CCC(n2nccc2NC(=O)c2ccccc2)CC1 (stereo unspecified),-5.01%
9,CCNC(=O)CC1C(=O)N(c2ccc(OC)cc2)C(=S)N1CCc1ccncc1 (stereo unspecified),-6.33%
10,COc1ccc(NC(=O)CCn2ccnc2)c(OC)c1,-2.17%
11,O=C(c1c(Cl)cccc1Cl)N1CCN(c2cccc3[nH]ccc23)CC1,-4.42%
12,COc1ccccc1C(=O)Nc1ccc(NC(=O)c2ccco2)c(C)c1,10.8%
13,Cc1cc(C(=O)N/N=C\C(Br)=C\c2ccccc2)c(C)o1,32.4% (active)
14,CC(=O)N1CCOc2ccc(S(=O)(=O)N3CCC(C(=O)Nc4ccccc4F)CC3)cc21,-0.955%
15,COc1ccc(CN2CCCC(N3CCc4ccccc4C3)C2)c(O)c1 (stereo unspecified),-0.856%
16,COc1ccc(NC(=O)NN2CCN(C)CC2)c(OC)c1,0.309%
17,O=C(c1cccc(F)c1)N1CCN(c2ccc([N+](=O)[O-])c3cccnc23)CC1,-5.99%
18,CCC1Oc2ccccc2N(CC(=O)NCCCN2CCN(CC)CC2)C1=O (stereo unspecified),-1.43%
19,O=C1CCN(Cc2ccccc2)CCN1[C@H](CSc1ccccc1)c1ccccc1,-1.82%
20,COc1ccc(Cc2nnc(NC(=O)c3cc(OC)c(OC)c(OC)c3)s2)cc1OC,-3.75%
21,COCC1CCCN(C(=O)c2ccc3oc(C(C)C)nc3c2)C1 (stereo unspecified),12.4%
22,Cc1cc(C)nc(N/N=C/c2ccc([N+](=O)[O-])o2)n1,0.645%
23,Cc1nc(N2CCN(c3ccccn3)CC2)c2c(C)c(C(=O)Nc3ccc(F)cc3)sc2n1,1.78%

row,SMILES,max response
1,COC(=O)C(C)Oc1ccc2c(c1)O/C(=C\c1cccc(Br)c1)C2=O (stereo unspecified),1.99%
2,O=C(c1cc(COc2cccc(C(F)(F)F)c2)on1)N1CCSCC1,-0.615%
3,CCOC(=O)c1ccc(NC(=S)N2CCN(c3ccccn3)CC2)cc1,-2.76%
4,COc1ccc(OC)c(NC(=O)CN(Cc2ccc(Cl)cc2)S(C)(=O)=O)c1,-2.07%
5,COc1ccc(N2C(=O)/C(=C\c3ccco3)N=C2SCC(N)=O)cc1Cl,1.81%
6,CCCCN(CC)C(=O)c1ccccc1Oc1ccccc1,-1.52%
7,Cn1nc(-c2ccc(Cl)cc2)c2cc(C(=O)NCc3ccco3)sc21,-3.6%
8,CC1CCN(C(=O)c2ccccc2NC(=O)Cc2ccccc2)CC1,18.5%
9,CC(c1ccccc1)(c1ccccc1)c1ccncc1,-5.73%
10,COc1ccccc1NC(=O)c1cc(N2C(=O)C3C4CCC(C4)C3C2=O)ccc1Cl (stereo unspecified),21.1%
11,COc1ccc(CCN(C(=O)COc2ccccc2)c2nc(-c3ccccc3)cs2)cc1OC,5.03%
12,CCCn1c(SCC(N)=O)nnc1C(C)C,-4.34%
13,Cc1[nH]c2ccccc2c1/C=N\NC(=O)Cn1nnc(-c2ccccc2)n1,-0.477%
14,C/C(N)=C(/C#N)C(=O)COC(=O)C1=NN(c2ccccc2)C(=O)CC1,-5.97%
15,O=C(CCN1C(=O)C2C3CCC(C3)C2C1=O)Nc1ccc(Cl)cc1Cl (stereo unspecified),3.53%
16,CCCCCCOc1ccc(OC(=O)c2cccnc2)cc1,14.6%
17,COc1ccc(-c2csc(Nc3ccc(O)cc3)n2)cc1,58.3% (active)
18,O=C(Nc1ccc(Cl)cn1)c1cnn2cccnc12,58.9% (active)
19,CCOC(=O)N1CCN(C(=O)C(C)NC(=O)c2ccco2)CC1 (stereo unspecified),1.53%
20,Fc1ccc(CNc2nc3ccccc3n3nnnc23)cc1,13.3% (active)
21,CNC(=S)NNC(=O)c1sccc1OCc1ccccc1,-0.196%
22,COc1ccc(CN2CCC(=O)c3ccccc3S2(=O)=O)cc1,-4.16%
23,Cc1ccc(Cn2ccc(NC(=O)C3C4CCC(C4)C3C(=O)O)n2)cc1 (stereo unspecified),1.94%

row,SMILES,max response
1,CCOc1ccc(C2C3=C(CCCC3=O)N(CC(=O)O)C3=C2C(=O)CCC3)cc1,-3.14%
2,Cc1ccc(S(=O)(=O)N/N=C(\c2ccccc2)C2CC2)cc1,-0.529%
3,CCOc1ccc(N2CC(C(=O)NCc3ccccn3)CC2=O)cc1 (stereo unspecified),-11.6%
4,CC1CCCCC1NC(=O)/C(C#N)=C/C=C/c1ccccc1[N+](=O)[O-] (stereo unspecified),32.9% (active)
5,COc1ccc(-c2nc(SCC(=O)N3CCCC3)n[nH]2)cc1,-1.17%
6,COc1ccccc1N1CC(O)=C(c2nc3ccccc3s2)C1=N,18.7% (active)
7,O=C(Cn1cc(C(=O)C2CC2)c2ccccc21)Nc1ccccc1Cl,-7.35%
8,CCc1ccc2nc3sc(C(=O)Nc4nnc(CC)s4)c(N)c3cc2c1,17.3%
9,O=C(C1CC(=O)N(c2ccc(F)cc2)C1)N1CCN(c2ccccc2)CC1 (stereo unspecified),-1.52%
10,CC1CCN(c2ccc(C(=O)Nc3nnc(C4CC4)s3)cc2[N+](=O)[O-])CC1,-2.98%
11,Cc1ccc(CNC(=O)CSc2nnc3c(n2)[nH]c2ccc(F)cc23)cc1,-7.47%
12,COC(=O)c1ccc(-n2cnc3ccccc32)nc1,24.9% (active)
13,COc1ccc(C(=O)Cc2cnn(-c3ccccc3)c2)c(O)c1,39.4% (active)
14,CCOC(=O)C1CCN(c2ccc(C(=O)O)cc2[N+](=O)[O-])CC1,-2.89%
15,CC1CCCN(CC(=O)Nc2cc(Cl)ccc2Oc2ccccc2)C1 (stereo unspecified),8.16%
16,CC(=O)NCCC(=O)Nc1nc(C)c(Cc2ccc3c(c2)OCO3)s1,11.6%
17,CCC1CCCCN1C(=O)CSc1nc(C)cc(C)n1 (stereo unspecified),0.953%
18,COc1ccccc1CCNS(=O)(=O)c1cn(C)nc1C,1.23%
19,Cc1cccc(NC(=O)c2sc(-c3ccccc3)nc2-c2ccc([N+](=O)[O-])cc2)c1,-2.46%
20,COCCNC(=O)c1ccccc1NS(=O)(=O)c1ccc(C)c([N+](=O)[O-])c1,-2.35%
21,Cc1ccc(CNC(=O)c2cccnc2Cl)cc1,6.44%
22,CCOc1ccc(Nc2oc(Cc3ccccc3)nc2C#N)cc1,31.6% (active)
23,COc1ccc(CNC(=O)C(Cc2ccccc2)n2cccc2)cc1 (stereo unspecified),-3.21%

row,SMILES,max response
1,COc1cc(C2C3=C(CCCC3=O)OC3=C2C(=O)CCC3)ccc1OCC(=O)Nc1ccccc1,4.65%
2,Cc1oc(-c2ccccc2F)nc1CS(=O)CC(=O)NCCN1CCCCC1C (stereo unspecified),-6.49%
3,COc1cccc(CNS(=O)(=O)c2cc3c(cc2C)n(C)c(=O)c(=O)n3C)c1,-2.63%
4,Cc1nc2ccc(C(=O)N/N=C/c3ccc(O)cc3)cc2[nH]1,7.31%
5,CCCOc1ccc(-c2c(C(=O)N/N=C/c3ccco3)nnn2-c2nonc2N)cc1,-0.593%
6,Cc1ccc(C(=O)NC(=S)NCCN2CCOCC2)cc1,31.2% (active)
7,Cc1cc(C)n(-c2ccc(NC(=O)C3CCCCN3C(=O)c3cccs3)cc2)n1 (stereo unspecified),7.2%
8,COC(=O)c1ccc(COc2cc([N+](=O)[O-])cc3cccnc23)cc1,0.536%
9,Clc1ccc(-c2cc(COc3ccccc3)no2)cc1Cl,-2.19%
10,OCCn1c(-c2ccccc2)csc1=Nc1ccccc1,38.9%
11,O=C(c1cc2nc(-c3ccccc3)cc(-c3ccccc3)n2n1)N1CCC2(CC1)OCCO2,3.88%
12,CCOC(=O)Cc1csc(SCC(=O)NC(C)C23CC4CC(CC(C4)C2)C3)n1 (stereo unspecified),-2.6%
13,Cc1nc(CN(C)C(=O)CC2C(=O)NCCN2Cc2ccc(F)cc2)cs1 (stereo unspecified),-1.31%
14,CCOC(=O)C1CCN(C(=O)Cn2nc(C)c3c(C)n(-c4ccccc4)nc3c2=O)CC1,-0.326%
15,O=C(Nc1ccc2c(c1)CCC2)c1ccc(Br)s1,72% (active)
16,O=c1ccc2cc(S(=O)(=O)NCCCc3ccccc3)ccc2[nH]1,0.781%
17,O=C(NCc1ccccn1)Nc1ccc(F)cc1,-3.36%
18,COc1ccc(COCC(O)CN2CCC(C(N)=O)CC2)cc1 (stereo unspecified),-2.46%
19,CC1CC(C)CN(CCOc2cccc3ccccc23)C1 (stereo unspecified),-3.88%
20,CC(=O)NCCC(=O)Nc1nc(-c2ccc3c(c2)OCCO3)cs1,36.2% (active)
21,Cc1cc(S(=O)(=O)Nc2ccc(C(=O)NCC(c3ccco3)N3CCCC3)cc2)ccc1F (stereo unspecified),0.909%
22,O=C(O)C(c1ccccc1)N1C(=O)/C(=C\c2ccc(-c3cccc(Cl)c3)o2)SC1=S (stereo unspecified),0.131%

# From PubChem BioAssay AID2314 (National Center for Advancing Translational Sciences (NCATS), 2010)
